Compound activity deposited in PubChem by National Center for Advancing Translational Sciences (NCATS).
Sampled rows, rich in hits. Any-hit rate of the full collection: about 8.7%.
Pf growth 48h: inhibits P. falciparum growth in the first generation, 48 h; P. falciparum luciferase growth in erythrocytes, 48 h; Potency, µM (titrated, usually from 28.7 µM), for the others: at the highest dose activity change, negative = inhibition, hits mostly inhibitors; 5.9% of 310,000 active; AID 504832
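Luciferase-expressing P. falciparum in infected erythrocytes (2% hematocrit, 0.1% parasitemia final) in RPMI 1640/0.5% Albumax were exposed to compound for 48 hours at 37 C, 5% CO2; growth read as luminescence.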
Pf growth 96h: P. falciparum growth inhibition at 96 hours; P. falciparum luciferase reporter growth, 96 h; 6.9% of 320,000 active; Potency, µM (highest dose often 28.7 µM), inactives show at the highest dose activity change, negative = inhibition, most hits filed as inhibitors
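P. falciparum expressing integrated firefly luciferase grown in erythrocytes (2% hematocrit, 0.05% parasitemia final) with compounds for 96 hours at 37 C, 5% CO2. Growth inhibition read as loss of luminescence after adding luciferase detection reagent.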
VACV mCherry inh: vaccinia inhibition (mCherry reporter); Vaccinia virus mCherry reporter infection, fluorescence; Potency, µM (doses to about 36.5 µM), without a hit: at the top dose activity change, negative = inhibition, hits mostly inhibitors; 0.63% of 310,000 active; calls by dose curve; tested in A549 cells; also: nearly all actives have a fitted effect of over 35% in size
Vaccinia Venus: vaccinia inhibition (Venus reporter); Vaccinia virus Venus reporter expression, fluorescence; 0.46% of 330,000 active; Potency, µM (doses to about 36.5 µM), for inactives: top-dose activity change, negative = inhibition, actives largely listed as inhibitors; AID 720580; calls by dose curve; tested in A549 cells; also: nearly all actives have a fitted effect of over 30% in size
AMA1 RON2 block: disrupts binding of P. falciparum AMA1 to RON2; Potency, µM (highest dose often 58.2 µM), for the others: at the highest dose activity change, negative = inhibition, actives largely listed as inhibitors; 0.2% of 360,000 active; AlphaScreen AMA1-biotinylated RON2 peptide binding;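 also: 0% = vehicle wells and -100% = peptide control; nearly all actives have a fitted effect of over 45% in size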
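AMA1 (3D7) with his tag at 25 nM final met compounds first, then biotinylated RON2 peptide at 25 nM; detection used donor plus acceptor beads, 10 µg/mL apiece, read by AlphaScreen after 30 min at room temperature.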
Starred values were filed as active, the others as inactive; [ ] = remark or other dose. Unless noted, calls follow the shape of the dose curve; as a rule, active = well fitted curve in the direction sought with a large enough effect; inconclusive = small, poorly fitted or top-dose-only effect, or another doubt; inactive = no such curve, though single readings can be large; an effect the other way counts as inactive or inconclusive. Unless noted, % is scaled to controls: 0 for no effect and ±100 for the full control effect; potency is read from the fitted curve at half-maximal effect.

Screening COc1cc(CCC(=O)N2CCN(S(=O)(=O)c3ccc(C)c(C)c3)CC2)cc(OC)c1OC returned Pf growth 48h inconclusive, Pf growth 96h 4.7µM* and AMA1 RON2 block 35%.
For Nc1cc(=O)[nH]c(SCC(=O)Nc2cc(S(=O)(=O)N3CCOCC3)ccc2Cl)n1 the results were Pf growth 48h 0%, Pf growth 96h -3%, VACV mCherry inh -16%, Vaccinia Venus -19% and AMA1 RON2 block 39%.
CCCCOc1ccc(C2c3c(oc4ccccc4c3=O)C(=O)N2c2nc(C)c(C(=O)OCC)s2)cc1OC (stereo not given) was read as VACV mCherry inh -9% and Vaccinia Venus -1%.
For COc1ccc(-c2cnc(C)o2)cc1S(=O)(=O)Nc1ccc(C)c(F)c1 the results were VACV mCherry inh -13% and Vaccinia Venus -16%.
`Cc1csc(NC(=O)c2c(-c3c(Cl)cccc3Cl)noc2C)n1` gave Pf growth 48h inconclusive, Vaccinia Venus -26% and AMA1 RON2 block 3%.
For Cc1cccc(Oc2cc(NC(=O)Cn3cnc([N+](=O)[O-])n3)cc([N+](=O)[O-])c2)c1 the results were Pf growth 48h inconclusive, Pf growth 96h 117%, VACV mCherry inh -26%, Vaccinia Venus inconclusive and AMA1 RON2 block -7%[2.32 µM].
For C#CC[N+]1(CC#Cc2cccc(C)c2)CCCCC1 the results were Pf growth 48h 1.5µM*, Pf growth 96h -12%, VACV mCherry inh -21%, Vaccinia Venus -7% and AMA1 RON2 block 6%.
For N#C/C(=C(/O)CSc1nnc(Cc2cccs2)n1C1CCCCC1)c1nc2ccccc2[nH]1 the results were Pf growth 48h 6.6µM*, Pf growth 96h 65%, VACV mCherry inh -20%, Vaccinia Venus -16% and AMA1 RON2 block 41%.
Screening CCc1cccc(Nc2cc(C)nc3ncnn23)c1 returned Pf growth 48h inconclusive, Pf growth 96h inconclusive, VACV mCherry inh -17%, Vaccinia Venus -11% and AMA1 RON2 block 0%.
Screening CC(=O)c1cccc(S(=O)(=O)N2CCCC(c3nc4c(nnn4Cc4cccc(Cl)c4)c(=O)[nH]3)C2)c1 (stereo not given) returned Pf growth 48h 7.4µM*, Pf growth 96h 8.3µM*, VACV mCherry inh inactive, Vaccinia Venus -18% and AMA1 RON2 block -18%.
`NC(=S)c1cn(C2OC(CO)C(O)C2O)c2ncnc(N)c12` (stereo not given) gave Pf growth 48h 1.3µM*, Pf growth 96h 4.1µM* and AMA1 RON2 block -8%.
`CCc1ccc(C(O)(CC(C)C)C(CN2CCOCC2)c2ccccc2)cc1` (stereo not given) gave Pf growth 48h inconclusive, Pf growth 96h -2% and AMA1 RON2 block inconclusive.
Screening CC1CCCN(S(=O)(=O)c2cc(C(=O)NCc3ccccc3Cl)n(C)c2)C1 (stereo not given) returned VACV mCherry inh -19% and Vaccinia Venus -18%.
`CC(C)COc1ccc(CN=C(N)N=C(N)N)cc1Cl` gave Pf growth 48h 2.9µM*, Pf growth 96h inconclusive and AMA1 RON2 block 75%.
For CCN(CC)CCNCC1C(=O)O[C@@H]2C[C@@]3(C)CCC[C@H](C)C3=C[C@H]12 (stereo not given in full) the results were Pf growth 48h -1%, Pf growth 96h inconclusive, VACV mCherry inh 4.5µM*, Vaccinia Venus 10µM* and AMA1 RON2 block 1%.
`COc1ccc(/C=N/Nc2nc3ccccc3[nH]2)cc1OC` gave Pf growth 48h 0.47µM*, Pf growth 96h inconclusive, VACV mCherry inh inconclusive, Vaccinia Venus -20% and AMA1 RON2 block 22%[11.6 µM].
For O=C(Cc1ccccc1)Nc1ccc(-c2nnc(-c3ccco3)o2)cc1 the results were Pf growth 48h 23%, Pf growth 96h 102%, VACV mCherry inh -12%, Vaccinia Venus 8% and AMA1 RON2 block 5%.
Screening CCCC(=O)Nc1cccc(-c2cn3c(C)csc3n2)c1 returned VACV mCherry inh -9%[7.34 µM] and Vaccinia Venus -11%[7.34 µM].
`c1ccc2c(c1)CC/C2=N/Nc1nc2ccccc2[nH]1` gave Pf growth 48h 2.6µM*, Pf growth 96h inconclusive, VACV mCherry inh -29%, Vaccinia Venus -18% and AMA1 RON2 block 8%.
`COc1ccc(-n2sc3ccccc3c2=O)cc1` gave VACV mCherry inh -26%, Vaccinia Venus inconclusive and AMA1 RON2 block -3%.
Screening Cc1ccc(O)c(-c2cc(-c3cccc(F)c3)n[nH]2)c1 returned Pf growth 48h 8.3µM* and AMA1 RON2 block 28%.
Screening Cc1ccc2cc(CN(CCN3CCOCC3)C(=O)NCc3ccccc3)c(=O)[nH]c2c1C returned Pf growth 48h inconclusive, Pf growth 96h inconclusive, VACV mCherry inh 0%, Vaccinia Venus 5% and AMA1 RON2 block 0%.
For Cc1cccc(OCCn2c(-c3ccc(Cl)cc3)nc3ccccc3c2=O)c1C the results were VACV mCherry inh 5% and Vaccinia Venus 5%.
Screening CC(C)(C)c1cc(NC(=O)c2ccc(OC3CCCC3)cc2)no1 returned Pf growth 48h 12µM*, Pf growth 96h 12µM*, VACV mCherry inh inactive, Vaccinia Venus -8% and AMA1 RON2 block -8%.
C/C(=N\NC(=S)NC1CCCCC1)c1ccccc1 was read as Pf growth 48h 4.1µM*, Pf growth 96h inconclusive, VACV mCherry inh -4%, Vaccinia Venus -21% and AMA1 RON2 block 3%[11.6 µM].
For NC(=O)c1cccc2ccccc12 the results were Pf growth 48h 11%, Pf growth 96h 31%, VACV mCherry inh -24%, Vaccinia Venus -19% and AMA1 RON2 block 0%.
O=C1OC2(c3ccccc31)c1cc(I)c(O)c(I)c1Oc1c2cc(I)c(O)c1I was read as Pf growth 48h 13µM* and Pf growth 96h 8.3µM*.
`O=S(=O)(c1cccs1)N1CCN(c2ccccc2)CC1` gave Pf growth 48h 21%, Pf growth 96h 2%, VACV mCherry inh -22%, Vaccinia Venus -5% and AMA1 RON2 block -13%.
Screening CN1CCN(c2ccccc2NC(=O)c2ccc(-c3ccccc3[N+](=O)[O-])o2)CC1 returned Pf growth 48h 5.2µM*, Pf growth 96h 29%, VACV mCherry inh inconclusive, Vaccinia Venus inconclusive and AMA1 RON2 block -13%.
`O=C(c1cc(-c2cccs2)nn1-c1ccccc1)N1CCN(S(=O)(=O)c2ccccc2)CC1` gave Pf growth 48h 10µM*, Pf growth 96h 4.1µM*, VACV mCherry inh -14%, Vaccinia Venus -15% and AMA1 RON2 block -9%.
